Laboratory results from PubChem BioAssay AID803 (The Scripps Research Institute Molecular Screening Center, 2007).
In all, about 140,000 compounds went through this assay and about 680 (0.49%) were called active. Many of the other results were omitted from the sample, so actives are more common in it than they were. Values without a mark were called inactive. Cut-off read from the data, not from the text of the source: active = activation above about 5% (passing the limit was not always enough); inactive = the rest.

These compounds were tested against Galanin receptor type 2 (Homo sapiens) (UniProt O43603) (assay: GALR2 receptor agonists, primary screen, cell-based (AID 803;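 note: 0% = vehicle buffer wells and 100% = reference agonist at full effect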)). Conditions: GALR2-expressing cells, agonist activation read-out; at 5.6 µM; active compounds read high.
Sequence of Galanin receptor type 2 (Homo sapiens) (O43603 whole entry, looked up): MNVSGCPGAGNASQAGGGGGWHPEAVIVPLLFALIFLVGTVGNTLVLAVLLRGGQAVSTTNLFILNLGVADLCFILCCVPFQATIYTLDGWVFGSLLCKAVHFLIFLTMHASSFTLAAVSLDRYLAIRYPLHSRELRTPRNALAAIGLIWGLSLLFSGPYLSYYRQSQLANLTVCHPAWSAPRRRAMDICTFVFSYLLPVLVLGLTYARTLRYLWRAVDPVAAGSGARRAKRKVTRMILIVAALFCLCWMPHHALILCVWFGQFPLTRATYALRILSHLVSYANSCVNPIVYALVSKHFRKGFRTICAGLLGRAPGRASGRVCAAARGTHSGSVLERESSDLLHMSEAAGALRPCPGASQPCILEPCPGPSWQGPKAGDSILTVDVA
CCN(CC)c1nc(-c2ccccc2)cc(C(F)(F)F)c1C#N was tested, and the activation was 14.6% (active). With COc1ccc(C2CC(c3ccccc3)=NN2C(=O)CSc2nccc(=O)[nH]2)cc1 (configuration not stated) the activation was 0.01%. Cc1cccn2c(=O)c3cc(C#N)c(=O)n(CCCN4CCOCC4)c3nc12 gave an activation of 2.81%. O=C(COC(=O)Cn1cnc2ccccc2c1=O)NCC12CC3CC(CC(C3)C1)C2 showed an activation of -1.72%. With Cc1cccn2c(=O)c3cc(C#N)c(=NC(=O)c4cccnc4)n(CC4CCCO4)c3nc12 (configuration not stated) the activation was 7.52% (active). In the case of CC(C)(C)SCCNC(=O)c1cccc([N+](=O)[O-])c1, the activation is reported as -0.73%. CCN(/N=C/c1ccc(N(C)C)cc1)c1nc2ccccc2[nH]1 was tested, and the activation was -1.85%. For Cc1ccc(Cc2c(C)nc3nc(SCC(=O)NCCN4CCOCC4)nn3c2C)cc1, the activation was 24.8% (active). With O=C(Cn1nnc(-c2ccccc2)n1)NCc1ccccc1 the activation was -0.65%. Work on COc1ccccc1C1SCCN1C(=O)c1ccc([N+](=O)[O-])cc1 (configuration not stated) yielded an activation of 0.57%. Compound CC(=O)CCC(=O)c1ccc2ccccc2c1 has an activation of -2.23%. Work on Cc1ccc(C)c(N2CCN(S(=O)(=O)c3ccc4c(c3)oc(=O)n4C)CC2)c1 yielded an activation of -1.17%. In the case of O=C1COc2ccc(NC(=O)N3CCN(c4ccc(F)cc4)CC3)cc2N1, the activation is reported as 12.7% (active). COC(=O)CNC(=O)c1ccccc1[N+](=O)[O-] was tested, and the activation was -2.69%. Compound COc1ccc(Nc2nc(N)nc(CSC(=S)N3CCC(C)CC3)n2)cc1 has an activation of 0.01%. CCOc1ccc(Br)cc1CSC(=N)N gave an activation of -1.41%. With CCOc1ccc(NC(=O)COc2ccc(C(=O)NC3CCCc4ccccc43)cc2OC)cc1 (configuration not stated) the activation was -0.21%. For CCC(c1nnnn1C1CCCC1)N(Cc1cccs1)Cc1cc2cccc(C)c2[nH]c1=O (configuration not stated), the activation was -1.09%. Compound COc1cc2c(cc1/C=C1/NC(=O)N(c3ccccc3)C1=O)OCO2 has an activation of 1.22%. With N#Cc1c(N)n(CCOC(=O)c2ccc(Cl)cc2)c2nc3ccccc3nc12 the activation was 7.76% (active). CCOc1ccc2nc(SC(CC)C(=O)Nc3cc(C)on3)sc2c1 (configuration not stated) showed an activation of -1.01%. C=C(C)c1cccc(C(C)(C)NC(=O)NC2CCCC2)c1 gave an activation of -1.16%. With Cc1ccc(C(=O)Nc2ccc(C)c(S(=O)(=O)N(C)C)c2)s1 the activation was 0.14%. COCC(=O)N=Nc1c(O)[nH]c2ccccc12 was tested, and the activation was -0.5%. With CCOC(=O)c1c(C)c(C(=O)NCCc2ccc(S(N)(=O)=O)cc2)c(C)n1CC the activation was -2.14%. O=C(NN1C(=O)C2C3C=CC(C3)C2C1=O)c1ccco1 (configuration not stated) showed an activation of -0.17%. With O=C(CSc1ccccc1)Nc1cc(Cl)ccc1Oc1ccccc1 the activation was -0.74%.
